Test results as given in PubChem BioAssay (NCI).
The panel holds about 83,000 compounds, 20% with a hit somewhere; the sample as a whole holds those more often.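 96-well plates, one dose, 48 hours. Percent growth reported; active if below 10.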 A number with no mark means an inactive call. Active and inactive are the calls of the source.

Experiments:
Experiment in all cases: NCI-60 one-dose screen, 48 h (100 = growth as untreated, 0 = no growth, -100 = all killed)
Conditions in all cases: 10 µM unless noted
HCT-15 colon = test system: HCT-15 colon
HT29 colon = test system: HT29 colon
SNB-75 CNS = test system: SNB-75 CNS
SNB-19 CNS = test system: SNB-19 CNS
U251 CNS = test system: U251 CNS
PC-3 prostate = test system: PC-3 prostate
SK-MEL-5 melanoma = test system: SK-MEL-5 melanoma
UACC-62 melanoma = test system: UACC-62 melanoma
LOX IMVI melanoma = test system: LOX IMVI melanoma
SK-MEL-28 melanoma = test system: SK-MEL-28 melanoma
SK-MEL-2 melanoma = test system: SK-MEL-2 melanoma
SN12C renal = test system: SN12C renal
UO-31 renal = test system: UO-31 renal
TK-10 renal = test system: TK-10 renal
ACHN renal = test system: ACHN renal
A498 renal = test system: A498 renal
MOLT-4 leukemia = test system: MOLT-4 leukemia
CCRF-CEM leukemia = test system: CCRF-CEM leukemia
CAKI-1 renal = test system: CAKI-1 renal

| Structure (SMILES) | growth (HCT-15 colon) | growth (HT29 colon) | growth (SNB-75 CNS) [%] | growth (SNB-19 CNS) [%] | growth (U251 CNS) | growth (PC-3 prostate) | growth (SK-MEL-5 melanoma) | growth (UACC-62 melanoma) | growth (LOX IMVI melanoma) | growth (SK-MEL-28 melanoma) | growth (SK-MEL-2 melanoma) | growth (SN12C renal) | growth (UO-31 renal) | growth (TK-10 renal) | growth (ACHN renal) | growth (A498 renal) | growth (MOLT-4 leukemia) | growth (CCRF-CEM leukemia) | growth (CAKI-1 renal) |
| --- | --- | --- | --- | --- | --- | --- | --- | --- | --- | --- | --- | --- | --- | --- | --- | --- | --- | --- | --- |
| CC(C)(C)CC(C)(C)c1ccc(OCCOCC[N+](C)(C)CC(=O)[O-])cc1 | 105% | 103% | 99.2 | 111 | 98.4% | 104% | 106% | 104% | 107% | 114% | 117% | 103% | 98.5% | 109% | 111% | 104% | 94.2% | – | – |
| NS(=O)(=O)c1ccc(CCNC(=O)/C=C/c2ccc(Cl)cc2)cc1 | 98.5% | 95.7% | 85.2 | 99 | 97.8% | 87.1% | 105% | 104% | 99.1% | 104% | 106% | 92.9% | 83.7% | 121% | 102% | 89% | 74.6% | 91.1% | – |
| C/C(=N/NC(N)=S)C(=O)O | 82.9% | 56.5% | 95.3 | 98.4 | 73.9% | 72.8% | 102% | 99.9% | 74.9% | 103% | 118% | – | 73.6% | 119% | 91.7% | 110% | 27.7% | – | – |
| Cc1[c-]onc1C.Cc1[c-]onc1C.[Ag].[Ag].[NH-]S(=O)(=O)c1ccc(N=Nc2cc(N=Nc3ccc(S([NH-])(=O)=O)cc3)c3c(NC(=O)C(Cl)Cl)cccc3c2OC(=O)C(Cl)Cl)cc1 | 84.1% | 78.3% | 44.8 | 86.6 | 82.7% | 47.1% | 24.2% | 85.9% | 81.4% | 86.4% | – | 94.1% | 71.4% | 133% | 58% | – | 81.8% | 11% | 68.5% |
| O=C(CI)Nc1ccc(O)c2ccccc12 | -10.1% (active) | 0.99% (active) | 54.2 | 46.1 | -28.4% (active) | 43.3% | -47.7% (active) | -58.7% (active) | -60.6% (active) | 41.5% | -1.68% (active) | – | -28.7% (active) | -34% (active) | 6.99% (active) | 95% | -23.6% (active) | -26.7% (active) | – |
| COC(=O)c1cc(=O)nc(N/N=C/c2ccc(C)cc2)s1 | 86.2% | 104% | 91.7 | 109 | 107% | 91.2% | 98.9% | 115% | 109% | 104% | – | 110% | 86.4% | 104% | 107% | 104% | 92.6% | 93% | 102% |
| CN1CCN(c2nc(-c3cccc4ccccc34)nc3sc4c(c23)CCCCCC4)CC1 | 91.8% | 71.2% | 49.1 | 91.5 | 66.4% | 56.7% | 85.3% | 87.6% | 95.1% | 98.1% | 106% | 75.9% | – | 113% | 82.7% | 94.2% | 74% | 75.2% | – |
| COc1ccc(C(=O)/C=C/c2cc(-c3cc(OC)c(OC)c(OC)c3)n[nH]2)cc1OC | -16.4% (active) | -71% (active) | 33.2 | 35.2 | -85.5% (active) | 20.3% | 12.3% | 34.1% | -96.3% (active) | -60.6% (active) | 22.6% | 5.5% (active) | -84.8% (active) | – | -86.2% (active) | 4.21% (active) | -1.18% (active) | -18.6% (active) | -67% (active) |
| Nc1c(C(=O)Nc2cccc(Cl)c2)sc2ncc(Cl)cc12 | 80.7% | 90.3% | 59.6 | 105 | 10.6% | 95.7% | 94.3% | 95.5% | 44.8% | 91.7% | – | 79.3% | 80.5% | 118% | – | 103% | 75.8% | – | 82.6% |
| O=C1C=C(C(O)c2ccc(O)cc2)C(=O)c2ccccc21 (stereo not drawn) | 94.9% | 115% | 102 | 110 | 95.1% | 99.5% | 96.5% | 101% | 83.7% | 120% | 109% | 107% | 69.2% | 103% | 92.7% | 104% | 84.8% | – | – |
| OCC12CCCC(CO)(COC1)C2O (stereo not drawn) | 106% | 105% | 96.4 | 116 | 99.2% | 99.7% | 99.8% | 107% | 98.6% | 107% | 117% | – | 91.1% | 113% | 103% | – | 126% | -57.2% (active) | – |
| COC(=O)C(N)CSC(c1ccccc1)(c1ccccc1)c1ccccc1 (stereo not drawn) | 28% | 1.58% (active) | 31.4 | 63.7 | 23.3% | 25.1% | 23.9% | 54.3% | 35.2% | 49.5% | – | 39.9% | – | 49.5% | 57% | 34.1% | 8.4% (active) | 13.7% | – |
| COc1cc(-c2nc(-c3ccccc3)c(-c3ccccc3)[nH]2)cc(OC)c1O | 11.1% | 0.965% (active) | 29.7 | 20.1 | 5.45% (active) | -58.6% (active) | -8.78% (active) | -60.6% (active) | -47.7% (active) | -4.06% (active) | -39.7% (active) | 2.29% (active) | 5.85% (active) | 0.953% (active) | 15.2% | 82.8% | 4.88% (active) | -0.116% (active) | – |
| NC(Cc1ccc(O)cc1)C(=O)N/N=C/c1ccccc1O (stereo not drawn) | 96.8% | 101% | 92.7 | 110 | 96.9% | 89.3% | 103% | 113% | 92.6% | 106% | – | 114% | 74.6% | 98% | 116% | 103% | 75.6% | 81.2% | 107% |
| COC(=O)[C@@H]1[C@H]2C[C@H]3c4[nH]c5cc(OC)ccc5c4CCN3C[C@@H]2C[C@H](OC(=O)/C=C/c2ccnc(OC)c2)[C@H]1OC | 71.1% | 75.6% | 53.5 | 86.7 | 78% | 76% | 94.8% | 86.7% | 86.5% | 99.2% | 106% | 99.2% | 67.5% | 87.3% | 66.1% | 79.4% | 75.9% | – | – |
| C[N+](C)(CCCCCC[N+](C)(C)C1c2ccccc2-c2ccccc21)C1c2ccccc2-c2ccccc21 | 105% | 110% | 95 | 105 | 96.4% | 98.2% | 111% | 108% | 104% | 111% | 95.8% | 108% | 89% | 112% | 106% | – | 90.1% | 106% | – |
